PubChem BioAssay (Tox21)
Values joined by “and” are separate entries in the source; they are usually repeats but may differ in a detail not shown here. Identical values can stand only once. Records with an inconclusive call do not appear. A call without a number means that no potency is given here. The source holds several records for some structures; these can differ, active in one and inactive in another. Active and inactive are the calls of the source. Unless noted, the call rests on the fitted dose curve; in most records, active means well fitted curve in the direction sought with a large enough effect in the repeat runs; inconclusive means weak or mixed curves; inactive means no such curve, though single readings can be large; an effect the other way counts as inactive or inconclusive.

Tests used:
[1] = qHTS assay to identify small molecule agonists of the estrogen receptor alpha (ER-alpha) signaling pathway in the presence of an antagonist - cell viability counter screen (AID 1259386);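 further: cells exposed to compounds for 22 h at 37 °C before the viability read; nearly all actives have a fitted effect of over 30% in size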; further: potency means the concentration at half of the fitted maximal effect
How it was run: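 The test measures whether compounds kill ER-alpha reporter cells (VM7Luc4E2) under antagonist co-treatment (ICI-182,780, 10.0nM). Fluorescence from CellTiter-Fluor is read after a 22hr exposure.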

[2] = target: Progesterone receptor (Homo sapiens) (UniProt P06401); experiment: qHTS assay to identify small molecule agonists of the progesterone receptor (PR) signaling pathway (AID 1346784; calls by dose curve; further: nearly all actives have a fitted effect of over 30% in size)
How it was run: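 Reporter assay, GripTite PR-UAS-bla HEK 293T cells: 16 hr exposure to DMSO-dissolved compounds at 37C, 5% CO2, in steroid-depleted (2% charcoal-stripped FBS) medium; beta-lactamase measured by FRET fluorescence.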

[3] = target: Progesterone receptor (Homo sapiens) (UniProt P06401); experiment: qHTS assay to identify small molecule antagonists of the progesterone receptor (PR) signaling pathway (AID 1346795; active means well fitted inhibition curve with a large enough effect in the signal ratio in the repeat runs, not every such curve was filed as active; the % refers to the signal ratio; further: potency means the concentration at half of the fitted maximal effect)
How it was run: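 Stimulus R5020 at 1 nM final; cells HEK293T PR-UAS-bla; medium with 2% charcoal-stripped FBS; compound exposure 16 hr at 37C, 5% CO2; detection by FRET beta-lactamase substrate, 2 hr, room temperature.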

[4] = qHTS assay to identify small molecule antagonists of the progesterone receptor (PR) signaling pathway - cell viability counter screen (AID 1346798); further: nearly all actives have a fitted effect of over 50% in size; further: potency means the concentration at half of the fitted maximal effect
How it was run: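 In the same plates used for the beta-lactamase readout, cell viability of compound- and R5020-treated PR-UAS-bla HEK293T cells (16 hr, 37C) was assessed by CellTiter-Glo luminescence.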

[5] = qHTS assay to identify small molecule agonists of the progesterone receptor (PR) signaling pathway - cell viability counter screen (AID 1346799; calls by dose curve; further: nearly all actives have a fitted effect of over 45% in size; further: potency means the concentration at half of the fitted maximal effect)
How it was run: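 Multiplexed viability read: CellTiter-Glo luminescence, 30 min RT, following LiveBLAzer FRET measurement on PR-UAS-bla HEK293T cells exposed to compounds 16 hr.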

[6] = qHTS assay to identify small molecule agonists of the TGF-beta/Smad signaling pathway - cell viability counter screen (AID 1346829); further: top concentration of the series differs between compounds; nearly all actives have a fitted effect of over 45% in size
How it was run: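 Same-well cytotoxicity: CellTiter-Glo added after the 2 hr room-temperature beta-lactamase substrate step, luminescence measured 30 min later; cells had 5 hr of compound at 37 C.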

[7] = qHTS assay to identify small molecule agonists of the TGF-beta/Smad signaling pathway (AID 1346859; active means well fitted activation curve with a large enough effect in the signal ratio in the repeat runs, not every such curve was filed as active; the % refers to the signal ratio; further: series mostly up to about 77 µM)
How it was run: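 Screening used HEK 293T SBE-bla cells at 4,000/well. Test agents: 5 hr, 37 C. Detection: FRET substrate, 2 hr RT, then excitation 405 nm with emissions at 460 and 530 nm.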

[8] = Human pregnane X receptor (PXR) small molecule agonists, qHTS cell viability counter screen (AID 1346977); further: nearly all actives have a fitted effect of over 50% in size; further: potency means the concentration at half of the fitted maximal effect
How it was run: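 In each well, the PXR reporter HepG2 line was checked for viability: CellTiter-Fluor reagent added 23hr post-dosing, fluorescence read after 1hr incubation at 37C.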

[9] = Caspase-3/7 induction in HepG2 cells by small molecules, qHTS assay (AID 1346978); further: nearly all actives have a fitted effect of over 15% in size; further: potency means the concentration at half of the fitted maximal effect
How it was run: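 Caspase-3/7 induction was measured by Caspase-Glo 3/7 luminescence (30 min, room temperature) after a 17 hr compound exposure of wild-type HepG2 cells seeded at 2,000 per well and pre-incubated 5 hr.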

[10] = Caspase-3/7 induction in CHO-K1 cells by small molecules, qHTS cell viability counter screen (AID 1346979); further: nearly all actives have a fitted effect of over 35% in size; further: potency means the concentration at half of the fitted maximal effect
How it was run: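 Following a 5hr settling period, CHO-K1 cells at 1,500 per well received DMSO-dissolved compounds. Cell viability was quantified 16hr later by CellTiter-Fluor fluorescence, measured after 1hr with reagent at 37C.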

[11] = Caspase-3/7 induction in CHO-K1 cells by small molecules, qHTS assay (AID 1346980); further: nearly all actives have a fitted effect of over 15% in size
How it was run: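 Luminescent Caspase-Glo 3/7 read (30min, room temperature) quantified apoptosis induction. Cells were wild-type CHO-K1, treated with compound for 17hr at 37 C and 5% CO2.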

[12] = Caspase-3/7 induction in HepG2 cells by small molecules, qHTS cell viability counter screen (AID 1346981); further: series mostly up to about 92 µM; nearly all actives have a fitted effect of over 30% in size
How it was run: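 Treatment of HepG2 cells with DMSO-delivered compounds ran 16 hr at 37 C following a 5-hr pre-incubation of 2,000 cells/well. CellTiter-Fluor fluorescence, read after 1 hr, served as the viability measure in a qHTS format.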

[13] = target: Nuclear receptor subfamily 1 group I member 2 (Homo sapiens) (UniProt O75469); experiment: Human pregnane X receptor (PXR) small molecule agonists, qHTS assay (AID 1346982); further: nearly all actives have a fitted effect of over 35% in size; further: potency means the concentration at half of the fitted maximal effect
How it was run: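 Stable HepG2 line reporting PXR-mediated CYP3A4 expression via luciferase. Treatment: 24 hr with compounds in DMSO at 37 C. Detection: ONE-Glo luminescence.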

[14] = target: Acetylcholinesterase (Homo sapiens) (UniProt P22303); experiment: Acetylcholinesterase (AChE) small molecule antagonists: colormetric cell-based qHTS assay (AID 1347395; calls by dose curve; further: nearly all actives have a fitted effect of over 30% in size)
How it was run: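 After overnight attachment at 37 C, SH-SY5Y cells get 30 min compound exposure; detection cocktail (acetylthiocholine, DTNB) then incubates 90 min at 37 C, and absorbance reflects AChE-generated thiocholine.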

[15] = target: Thyrotropin-releasing hormone receptor (Homo sapiens) (UniProt P34981); experiment: qHTS assay to identify small molecule agonists of the thyrotropin-releasing hormone receptor (TRHR) signaling pathway (AID 1346891; calls by dose curve; further: series mostly up to about 58 µM)
How it was run: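 Readout was intracellular calcium fluorescence in TRHR-Hek293 cells. Cells were incubated 18 h, dye-loaded 2 h at 37 °C, and treated with compound in agonist mode.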

[16] = qHTS assay to identify small molecule antagonists of the TGF-beta/Smad signaling pathway - cell viability counter screen (AID 1346824); further: nearly all actives have a fitted effect of over 50% in size
How it was run: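 Cytotoxicity counter-screen run in the same wells as the beta-lactamase Smad reporter read: CellTiter-Glo luminescence after 30 min at room temperature. HEK 293T SBE-bla cells had 5 hr compound exposure at 37 C with TGF-beta1 (0.25 ng/mL stock).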

[17] = target: Nuclear receptor subfamily 1 group I member 2 (Rattus norvegicus) (UniProt Q9R1A7); experiment: Rat pregnane X receptor (rPXR) activation by small molecules, qHTS assay (AID 1346983); conditions: rPXR luciferase reporter cells, One-Glo luminescence, 24 h; stronger effect = higher value; further: nearly all actives have a fitted effect of over 20% in size
How it was run: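 Luminescent readout (One-Glo luciferase, 30 min room temperature) followed 24 hr compound treatment at 37 C of rPXR cells plated 2,000 per well and preincubated 5hr; qHTS format with compounds delivered in DMSO.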

[18] = target: Nuclear receptor subfamily 1 group I member 2 (Homo sapiens) (UniProt O75469); experiment: CYP3A4 induction through human pregnane X receptor (PXR) by small molecules, qHTS assay (AID 1346984); further: nearly all actives have a fitted effect of over 40% in size
How it was run: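 After 24 h at 37C with compound, DPX-2 cells (HepG2, co-transfected PXR response element and CYP3A4 promoter-luciferase) got 3uM final P450-Glo Luciferin-IPA for 3 h; One-Glo luminescence followed.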

[19] = target: Nuclear receptor subfamily 1 group I member 2 (Homo sapiens) (UniProt O75469); experiment: Human pregnane X receptor (PXR) activation by small molecules, qHTS assay (AID 1346985); further: nearly all actives have a fitted effect of over 40% in size
How it was run: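 DPX-2 cells (HepG2 co-transfected with a PXR response element and a CYP3A4-promoter luciferase construct) were seeded at 2,000 per well, rested 5 hr at 37C, then exposed to DMSO-dissolved compounds for 24 hr. Activation was read as luciferase luminescence.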

[20] = target: Thyrotropin-releasing hormone receptor (Homo sapiens) (UniProt P34981); experiment: qHTS assay to identify small molecule antagonists of the thyrotropin-releasing hormone receptor (TRHR) signaling pathway (AID 1346877; active means well fitted inhibition curve with a large enough effect in the repeat runs, not every such curve was filed as active; further: series mostly up to about 51 µM)
How it was run: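 Overnight-plated (18 h, 37 °C) HEK293 cells expressing TRHR were dye-loaded 2 h, treated with compound, then stimulated with TRH at 1 nM final. Fluorescence intensity was captured every second for 3 min.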

Sequence of Thyrotropin-releasing hormone receptor (Homo sapiens) (P34981 whole entry, looked up): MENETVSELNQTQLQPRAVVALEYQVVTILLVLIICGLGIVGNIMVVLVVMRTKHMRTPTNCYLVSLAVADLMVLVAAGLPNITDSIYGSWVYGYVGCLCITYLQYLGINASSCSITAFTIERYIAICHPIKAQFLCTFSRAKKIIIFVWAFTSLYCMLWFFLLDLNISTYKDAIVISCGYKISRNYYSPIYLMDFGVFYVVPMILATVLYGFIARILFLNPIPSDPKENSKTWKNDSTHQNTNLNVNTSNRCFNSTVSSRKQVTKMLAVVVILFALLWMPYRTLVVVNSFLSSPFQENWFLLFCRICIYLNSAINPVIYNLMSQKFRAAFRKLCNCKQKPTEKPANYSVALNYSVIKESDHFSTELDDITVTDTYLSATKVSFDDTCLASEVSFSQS
Sequence of Acetylcholinesterase (Homo sapiens) (P22303 whole entry, looked up): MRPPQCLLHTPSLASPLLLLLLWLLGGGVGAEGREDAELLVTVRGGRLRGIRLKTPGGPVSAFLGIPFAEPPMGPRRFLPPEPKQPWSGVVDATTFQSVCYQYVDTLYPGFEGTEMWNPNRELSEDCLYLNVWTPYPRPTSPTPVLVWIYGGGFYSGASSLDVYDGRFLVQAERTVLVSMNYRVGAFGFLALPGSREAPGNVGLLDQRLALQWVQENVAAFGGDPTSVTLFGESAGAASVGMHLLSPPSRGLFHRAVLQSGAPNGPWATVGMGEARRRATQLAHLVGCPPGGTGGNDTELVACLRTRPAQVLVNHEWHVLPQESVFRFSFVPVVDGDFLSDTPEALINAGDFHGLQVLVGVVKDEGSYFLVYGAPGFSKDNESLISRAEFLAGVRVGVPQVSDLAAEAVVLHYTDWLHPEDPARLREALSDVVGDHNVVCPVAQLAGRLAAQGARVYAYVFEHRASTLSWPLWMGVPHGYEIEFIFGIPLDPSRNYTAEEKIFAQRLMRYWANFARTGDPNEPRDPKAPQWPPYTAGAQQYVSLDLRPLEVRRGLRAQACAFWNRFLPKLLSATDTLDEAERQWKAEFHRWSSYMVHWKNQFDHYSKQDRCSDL
Sequence of Nuclear receptor subfamily 1 group I member 2 (Homo sapiens) (O75469 whole entry, looked up): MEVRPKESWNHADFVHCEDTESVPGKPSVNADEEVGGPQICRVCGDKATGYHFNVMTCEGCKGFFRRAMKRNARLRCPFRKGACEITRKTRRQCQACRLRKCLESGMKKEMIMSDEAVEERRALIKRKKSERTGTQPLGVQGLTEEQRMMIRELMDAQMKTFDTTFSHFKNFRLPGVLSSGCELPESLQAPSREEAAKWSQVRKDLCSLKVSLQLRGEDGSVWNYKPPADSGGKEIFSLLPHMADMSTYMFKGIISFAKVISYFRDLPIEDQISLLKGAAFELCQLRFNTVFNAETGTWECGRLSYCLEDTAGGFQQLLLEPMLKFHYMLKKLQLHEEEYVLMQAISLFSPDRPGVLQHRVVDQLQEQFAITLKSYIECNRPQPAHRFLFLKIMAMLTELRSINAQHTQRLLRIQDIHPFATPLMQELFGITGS
Sequence of Progesterone receptor (Homo sapiens) (P06401 whole entry, looked up): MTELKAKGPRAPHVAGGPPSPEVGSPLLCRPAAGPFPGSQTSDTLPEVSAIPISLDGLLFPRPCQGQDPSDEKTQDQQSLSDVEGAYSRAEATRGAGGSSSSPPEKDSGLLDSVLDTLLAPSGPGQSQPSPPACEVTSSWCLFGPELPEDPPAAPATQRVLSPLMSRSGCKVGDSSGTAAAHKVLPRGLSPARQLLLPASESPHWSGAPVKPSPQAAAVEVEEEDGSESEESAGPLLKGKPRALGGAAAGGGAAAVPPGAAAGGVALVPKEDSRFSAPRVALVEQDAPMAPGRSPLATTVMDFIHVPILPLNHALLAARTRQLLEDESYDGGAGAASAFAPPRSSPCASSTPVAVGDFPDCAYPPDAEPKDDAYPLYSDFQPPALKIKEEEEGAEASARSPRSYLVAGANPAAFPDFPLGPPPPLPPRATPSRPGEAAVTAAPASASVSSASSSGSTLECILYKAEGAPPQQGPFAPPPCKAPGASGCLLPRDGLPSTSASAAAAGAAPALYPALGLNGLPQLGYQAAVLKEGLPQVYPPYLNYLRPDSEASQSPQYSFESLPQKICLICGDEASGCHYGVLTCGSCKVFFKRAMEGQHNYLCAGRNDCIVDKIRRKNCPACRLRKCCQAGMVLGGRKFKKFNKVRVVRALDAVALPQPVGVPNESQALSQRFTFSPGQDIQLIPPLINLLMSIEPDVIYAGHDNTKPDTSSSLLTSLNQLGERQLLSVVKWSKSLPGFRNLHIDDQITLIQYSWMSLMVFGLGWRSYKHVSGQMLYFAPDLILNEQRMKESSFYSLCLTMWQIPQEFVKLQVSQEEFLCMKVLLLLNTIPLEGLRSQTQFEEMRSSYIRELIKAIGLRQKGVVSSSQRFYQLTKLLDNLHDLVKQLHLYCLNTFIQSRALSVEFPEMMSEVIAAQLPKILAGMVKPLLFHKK
Sequence of Nuclear receptor subfamily 1 group I member 2 (Rattus norvegicus) (Q9R1A7 whole entry, looked up): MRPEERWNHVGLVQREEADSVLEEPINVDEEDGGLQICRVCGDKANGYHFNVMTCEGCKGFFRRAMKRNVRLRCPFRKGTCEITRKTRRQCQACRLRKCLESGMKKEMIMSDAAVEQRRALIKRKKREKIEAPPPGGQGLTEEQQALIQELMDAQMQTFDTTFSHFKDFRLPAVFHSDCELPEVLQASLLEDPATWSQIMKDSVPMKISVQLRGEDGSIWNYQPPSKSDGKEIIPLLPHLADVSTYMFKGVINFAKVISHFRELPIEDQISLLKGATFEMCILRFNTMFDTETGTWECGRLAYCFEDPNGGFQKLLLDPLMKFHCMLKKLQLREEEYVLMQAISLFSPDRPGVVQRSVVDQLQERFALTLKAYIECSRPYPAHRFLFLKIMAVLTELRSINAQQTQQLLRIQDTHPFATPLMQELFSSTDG

Row | SMILES | Potency [1] | Potency [2] | Potency [3] | Potency [4] | Potency [5] | Potency [6] | outcome [7] | Potency [8] | Potency [9] | Potency [10] | Potency [11] | Potency [12] | Potency [13] | Potency [14] | Potency [15] | Potency [16] | max activation [17] | outcome [18] | outcome [19] | Potency [20]
1 | CN(C)C(=O)Nc1ccc(Cl)cc1 | inactive | inactive | inactive | inactive | inactive | inactive | inactive | inactive | inactive | inactive | inactive | inactive | inactive | inactive | – | – | – | – | – | –
2 | CCOc1cc(Oc2ccc(C(F)(F)F)cc2Cl)ccc1[N+](=O)[O-] | inactive | inactive | 15.5 µM (active) and 13.7 µM (active) | inactive | – | inactive | inactive | inactive | inactive | – | inactive | inactive | 27.6 µM (active) and 17.2 µM (active) | inactive | inactive | – | – | – | – | –
3 | C=CCc1ccc2c(c1)OCO2 | inactive | inactive | inactive | inactive | inactive | inactive | inactive | inactive | 43.5 µM (active) and inactive | inactive | – | inactive | 61.4 µM (active) and inactive | inactive | – | – | – | – | – | –
4 | COP(=O)(OC)OC | inactive | inactive | inactive | inactive | inactive | inactive | inactive | 44.7 µM (active) and inactive | inactive | 30.9 µM (active) and inactive | inactive | inactive | 61.6 µM (active) and inactive | inactive | inactive | – | – | – | – | –
5 | Oc1cc(Cl)c(Cl)cc1Cl | inactive | inactive | 60.6 µM (active) and inactive and 54.5 µM (active) | inactive | – | inactive | inactive | inactive | inactive | – | inactive | inactive | 60.6 µM (active) | inactive | inactive | inactive | -1.86% (inactive) | inactive | inactive | –
6 | NNC(N)=S | inactive | inactive | 11.3 µM (active) and 21.7 µM (active) | 12.7 µM (active) and 24.3 µM (active) | 43.3 µM (active) | inactive | inactive | inactive and 30.6 µM (active) | inactive | 25.3 µM (active) and 48.6 µM (active) | – | inactive | 56.6 µM (active) and 21.7 µM (active) | inactive | inactive | – | – | – | – | inactive
7 | N#CCCCl | inactive | inactive | inactive | inactive | inactive | inactive | inactive | inactive | inactive | inactive | inactive | – | inactive | inactive | – | inactive | – | – | – | –
8 | O=C(CCl)c1ccccc1 | inactive | inactive | inactive | inactive | inactive | inactive | inactive | inactive | inactive | 68.6 µM (active) | – | – | 62 µM (active) | inactive | – | inactive | – | – | – | –
9 | CC(C)=CC1C(C(=O)OCc2coc(Cc3ccccc3)c2)C1(C)C (stereo not given) | inactive | inactive | 48.6 µM (active) | inactive | inactive | inactive | inactive | inactive | inactive | inactive | inactive | inactive | 24.3 µM (active) | inactive | – | – | – | – | – | –
10 | CCOc1cc(C=O)ccc1O | inactive | inactive | inactive | inactive | inactive | inactive | inactive | inactive | inactive | inactive | inactive | – | inactive | inactive | inactive | – | – | – | – | inactive
11 | CCC(C)c1cc([N+](=O)[O-])cc([N+](=O)[O-])c1O (stereo not given) | inactive and 24.3 µM (active) | inactive | inactive | inactive | inactive | inactive | inactive | inactive and 8.63 µM (active) | inactive | inactive and 15.4 µM (active) | inactive | – | inactive and 27.3 µM (active) | inactive | – | inactive | – | – | – | –
12 | NC(=S)Nc1ccccc1 | inactive | inactive | inactive | inactive | inactive | inactive | inactive | inactive | inactive | inactive | inactive | inactive | inactive | inactive | inactive | – | – | – | – | inactive
13 | CC(C)N(C(=O)SCC(Cl)=C(Cl)Cl)C(C)C | inactive | inactive | inactive | inactive | inactive | inactive | inactive | inactive | inactive | inactive | inactive | inactive | inactive | inactive | inactive | – | – | – | – | –
14 | N#CC(Br)Br | inactive | inactive | inactive | inactive | inactive | inactive | inactive | inactive | inactive | inactive | – | inactive | inactive | inactive | inactive | – | – | – | – | inactive
15 | O=Cc1ccco1 | inactive | inactive | inactive | inactive | inactive | inactive | inactive | inactive | inactive | inactive | – | inactive | inactive | inactive | inactive | inactive | -0.979% (inactive) | inactive | inactive | –
16 | O=[N+]([O-])c1cccc2ccccc12 | inactive | inactive | inactive | inactive | inactive | inactive | inactive | inactive | inactive | inactive | inactive | – | inactive | inactive | inactive | – | – | – | – | inactive
17 | Cc1c(COC(=O)[C@@H]2[C@H](/C=C(\Cl)C(F)(F)F)C2(C)C)cccc1-c1ccccc1 | inactive | inactive | inactive | – | inactive and 54.3 µM (active) | inactive | inactive | inactive | inactive | 43.1 µM (active) | inactive | inactive | 26.7 µM (active) and inactive | inactive | – | inactive | – | – | – | –
